Experimental data as given in PubChem BioAssay (NCI).
This is part of a sample that, as a whole, favours compounds with a hit. Of some 83,000 tested, about 20% had one in any assay.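 The endpoint reported here, percent growth, reads 100 for growth as untreated, 0 for no net growth and -100 for all cells dead.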 Unmarked numbers belong to inactive results. Activity calls are given as the source filed them. How the source made its calls: active means growth percent below 10; inactive means the rest.

Experiments:
Assay in all cases: NCI-60 one-dose screen, 48 h (100 = growth as untreated, 0 = no growth, -100 = all killed)
Conditions in all cases: 10 µM
[1] = system: DU-145 prostate
[2] = system: K-562 leukemia
[3] = system: MALME-3M melanoma
[4] = system: MDA-MB-231 breast
[5] = system: RXF 393 renal
[6] = system: SF-268 CNS
[7] = system: SF-295 CNS
[8] = system: SF-539 CNS
[9] = system: UACC-257 melanoma
[10] = system: M14 melanoma
[11] = system: HCT-15 colon
[12] = system: HT29 colon
[13] = system: SNB-75 CNS
[14] = system: SNB-19 CNS
[15] = system: U251 CNS
[16] = system: PC-3 prostate
[17] = system: SK-MEL-5 melanoma
[18] = system: UACC-62 melanoma
[19] = system: LOX IMVI melanoma
[20] = system: SK-MEL-28 melanoma

| Compound | growth [1] | growth [2] | growth [3] | growth [4] | growth [5] | growth [6] | growth [7] | growth [8] | growth [9] | growth [10] | growth [11] | growth [12] | growth [13] | growth [14] | growth [15] | growth [16] | growth [17] | growth [18] | growth [19] | growth [20] |
| --- | --- | --- | --- | --- | --- | --- | --- | --- | --- | --- | --- | --- | --- | --- | --- | --- | --- | --- | --- | --- |
| Clc1cc(Cl)c(OCCCCCCN2CCNCC2)c(Cl)c1 | 67.1% | -43.6% (active) | 50.1% | -8.55% (active) | 24.1% | 55.3% | -37.8% (active) | 49% | -1.75% (active) | -43.9% (active) | -32% (active) | -34.1% (active) | 52.7% | 49.8% | 8% (active) | 46.1% | -15.6% (active) | -54.4% (active) | -66.2% (active) | -12.6% (active) |
| CN(C)CCCN(Cc1ccccc1O)C(=S)Nc1ccc(Cl)cc1 | 121% | 97.5% | 101% | 97% | 93.4% | 102% | 94.7% | 104% | 101% | 108% | 93% | 106% | 79.5% | 94.7% | 101% | 93.8% | 91.3% | 108% | 98.4% | 109% |
| Nc1cc(O)cc(O)c1 | 103% | 99.5% | 97.5% | 93.9% | 120% | 100% | 94.9% | 92.1% | 108% | 100% | 97.9% | 95% | 91.8% | 96.5% | 104% | 96.6% | 109% | 94.7% | 95% | 101% |
| O=[N+]([O-])c1cc2ncccc2c2ncccc12 | 89.7% | 49.3% | 72.8% | 60.6% | 92.4% | 91.5% | 134% | 93.6% | 90.5% | 84.5% | 71.9% | 102% | 88.2% | 96% | 102% | 77.8% | 72.1% | 76.4% | 45.5% | 92% |
| COc1cc(-c2cc(-c3ccc(C)cc3)nc3nc(N)[nH]c(=O)c23)ccc1Oc1ccnc2cc(Cl)ccc12 | 87.7% | 74.4% | 104% | 66.6% | 77.8% | 77.4% | 101% | 103% | 90.1% | 101% | 88.7% | 84.6% | 67.5% | 74.3% | 81% | 70.5% | 84% | 86.9% | 86.3% | 88.3% |
| CCc1ccc(-c2nnc(COc3ccc(-c4nc5ccccc5[nH]4)cc3OC)o2)cc1 | 48.1% | 33% | 47.6% | 10.5% | 68.7% | 52.8% | 79.3% | 6.55% (active) | 88.7% | 56.5% | 52.9% | 61.7% | -27.1% (active) | 84.3% | 23.3% | 54.9% | 80.2% | 91% | 24.5% | 93.5% |
| O=C1/C(=C/c2ccc(O)cc2)CSc2ccc(Cl)cc21 | 102% | 64% | 111% | 77.5% | 91.1% | 93% | 91.6% | 85.5% | 100% | 88.8% | 53.9% | 69.3% | 93.8% | 88.4% | 74.8% | 58.9% | 80.9% | 71.8% | 49.3% | 107% |
| COc1cccc2c1O/C(=C\c1ccc([N+](=O)[O-])s1)C2=O | 80.4% | 8.38% (active) | 88.6% | 55.4% | 25.7% | 12.5% | 97.2% | 55.7% | 65.2% | 48.1% | 8.57% (active) | 77.3% | 81.5% | 86.6% | 45.2% | 32.9% | 73.7% | 35.9% | 40.6% | 78.4% |
| CCN(CCCNC(=O)Cc1cc(=O)oc2cc(N(C)C)ccc12)CCNc1ccnc2cc(Cl)ccc12 | 109% | 0.722% (active) | 88.2% | 78.7% | 74.6% | 92.1% | 80.5% | 25.2% | 41.9% | 11.5% | 83.2% | 18.6% | 88.6% | 91.5% | 58.9% | 78.7% | 76.2% | 98.7% | 66.4% | 85% |
| Cc1ccc2c3c(cccc13)-c1ccccc1C2=O | 101% | 108% | 110% | 95.5% | 105% | 95.7% | 95.1% | 97.2% | 101% | 98.6% | 85% | 83.3% | 89.6% | 96.5% | 87.8% | 91.3% | 91.3% | 90.6% | 97.8% | 121% |
| COc1cc(OC)cc(N2CCN(C(=O)Nc3nc4cc(F)ccc4nc3OC)CC2)c1 | 1% (active) | 12.8% | 44.6% | 1.05% (active) | 22.1% | 29.2% | 15% | -12.2% (active) | 72.7% | 1.15% (active) | 7.06% (active) | 3.96% (active) | 27.9% | 28.7% | 17.5% | 22.4% | -42.2% (active) | 47.9% | 23.6% | 77.1% |
| O=C(COCc1c(-c2ccccc2)no[n+]1[O-])Nc1nc(-c2ccc(Cl)cc2)cs1 | 109% | 108% | 97.8% | 99.9% | 112% | 97.9% | 101% | 109% | 96.5% | 108% | 103% | 105% | 98.6% | 107% | 103% | 95.7% | 95.6% | 99.6% | 95.8% | 111% |
| COc1ccc(C(C)=O)cc1N1C(=O)C2C(C1=O)C1(c3ccccc3)C(=O)C2(c2ccccc2)C(c2ccc(C)cc2)=C1c1ccc(C)cc1 (stereo not given) | 19.1% | 11.7% | 17% | 12.3% | -4.28% (active) | 13.8% | 1.18% (active) | 11.4% | 16.2% | -28.1% (active) | 25.3% | 21.4% | 57.3% | 29.7% | 14.8% | 12.6% | -29.1% (active) | -70.9% (active) | 7.38% (active) | 37.6% |
| CC(C)C(C)C(N)C(=O)O (stereo not given) | 105% | 90.8% | 95.9% | 125% | 108% | 107% | 117% | 101% | 108% | 94.1% | 97.6% | 107% | 95.2% | 115% | 103% | 98.2% | 102% | 113% | 96% | 108% |
| CCOC(=O)CSC(=S)SCC(=O)OCC | 107% | 95.6% | 98% | 118% | 109% | 113% | 103% | 94.1% | 82.8% | 97.9% | 94.6% | 99.8% | 83.1% | 105% | 104% | 103% | 106% | 101% | 98.6% | 97.7% |
| Cc1cc(C)c(/C=C2\C(=O)Nc3ccc(NC(=O)CCCCCCC(=O)NO)cc32)[nH]1 | 19.3% | 22.7% | 18.7% | 12% | 19.1% | 22.8% | 30% | 15% | 0.0206% (active) | 18.4% | 86% | 11.4% | -1.02% (active) | 31.2% | 4% (active) | 5.9% (active) | 6.38% (active) | -12.3% (active) | 7.92% (active) | 24% |
